{"source": "paper PMC4336329", "about": "(PLoS ONE, 2015)", "note": "Among all 310,000 compounds or so, about 14,000 (4.5%) showed an effect of 50% or more. The effect is printed as a negative number. For the sample, strong results were picked, then their nearest neighbours and some compounds at random.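 Further: peak tail current of the secondary pulse compared with the same well before compound.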", "data": [{"molecular_target": "human ether-à-go-go-related gene (hERG) potassium channel (human, UniProt Q12809)", "sequence (Q12809 whole entry, looked up)": "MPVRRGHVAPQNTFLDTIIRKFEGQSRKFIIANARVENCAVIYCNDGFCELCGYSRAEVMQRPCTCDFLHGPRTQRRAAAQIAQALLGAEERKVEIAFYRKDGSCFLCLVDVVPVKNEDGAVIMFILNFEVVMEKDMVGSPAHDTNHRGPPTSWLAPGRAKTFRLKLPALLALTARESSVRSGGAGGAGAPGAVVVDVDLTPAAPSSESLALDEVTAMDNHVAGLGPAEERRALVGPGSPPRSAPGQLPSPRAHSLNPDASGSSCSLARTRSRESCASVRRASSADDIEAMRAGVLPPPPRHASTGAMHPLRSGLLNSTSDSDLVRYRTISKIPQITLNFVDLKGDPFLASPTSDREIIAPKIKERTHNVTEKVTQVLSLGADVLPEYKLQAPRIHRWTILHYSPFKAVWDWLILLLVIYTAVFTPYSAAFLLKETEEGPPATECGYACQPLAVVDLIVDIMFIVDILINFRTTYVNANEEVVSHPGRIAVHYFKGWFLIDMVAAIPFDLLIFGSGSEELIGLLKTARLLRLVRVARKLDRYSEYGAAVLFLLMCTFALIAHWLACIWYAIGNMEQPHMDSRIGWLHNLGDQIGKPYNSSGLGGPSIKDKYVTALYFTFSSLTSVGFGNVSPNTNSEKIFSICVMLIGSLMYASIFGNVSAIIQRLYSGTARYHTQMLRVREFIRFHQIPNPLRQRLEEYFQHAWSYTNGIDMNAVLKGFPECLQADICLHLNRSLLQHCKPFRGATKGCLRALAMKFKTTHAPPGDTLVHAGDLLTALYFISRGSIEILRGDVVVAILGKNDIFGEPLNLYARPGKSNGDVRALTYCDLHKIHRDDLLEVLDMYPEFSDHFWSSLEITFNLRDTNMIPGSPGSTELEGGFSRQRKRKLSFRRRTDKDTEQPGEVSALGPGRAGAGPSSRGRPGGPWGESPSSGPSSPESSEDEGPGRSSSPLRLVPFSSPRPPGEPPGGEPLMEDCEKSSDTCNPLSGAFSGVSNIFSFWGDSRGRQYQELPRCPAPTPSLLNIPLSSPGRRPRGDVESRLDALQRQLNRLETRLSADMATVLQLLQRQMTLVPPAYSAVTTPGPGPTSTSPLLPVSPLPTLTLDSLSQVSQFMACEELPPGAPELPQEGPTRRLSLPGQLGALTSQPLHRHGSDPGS", "experiment": "primary screen, population patch clamp on CHO cells stably expressing hERG; higher = less effect of the substance", "units": {"hERG current change (%, negative = inhibition) at 10uM": "%"}, "values": [{"molecule": "Cc1cccc(N(C(=O)CNC(=O)c2ccco2)C(C(=O)NCC2CCCO2)c2ccccc2)c1", "note": "(stereo not shown)", "hERG current change (%, negative = inhibition) at 10uM": 9.57}, {"molecule": "O=C(Cc1ccccc1)NCCC1=CCCCC1", "hERG current change (%, negative = inhibition) at 10uM": 9.32}, {"molecule": "O=C(CSc1nnc(COc2cccc3cccnc23)o1)N1CCN(C(=O)c2ccco2)CC1", "hERG current change (%, negative = inhibition) at 10uM": 0.452}, {"molecule": "Nc1nc(NC(=O)c2cccnc2)nn1-c1ccccc1", "hERG current change (%, negative = inhibition) at 10uM": 18.8}, {"molecule": "O=C(c1ccccc1[N+](=O)[O-])N1CCCN(C(=O)c2ccccc2[N+](=O)[O-])CC1", "hERG current change (%, negative = inhibition) at 10uM": -14.8}, {"molecule": "CCn1c(SCc2cccc(C)c2)nnc1-c1ccc(C)cc1", "hERG current change (%, negative = inhibition) at 10uM": -63.7}, {"molecule": "CC(=C1C(=O)c2ccccc2C1=O)N1CCN(c2ccc(F)cc2)CC1", "hERG current change (%, negative = inhibition) at 10uM": -69.8}, {"molecule": "CCOC(=O)c1ccc(NC(=O)C(=O)NCc2ccco2)cc1", "hERG current change (%, negative = inhibition) at 10uM": 15.7}, {"molecule": "CCCOc1cccc(NC(=O)OC2CCN(C)CC2)c1.O=C(O)/C=C/C(=O)O", "hERG current change (%, negative = inhibition) at 10uM": -15.7}, {"molecule": "CCOc1ccc(S(=O)(=O)N2CCCCC2)cc1NC(=O)CN1C(=O)NC(C)(c2ccccc2)C1=O", "note": "(stereo not shown)", "hERG current change (%, negative = inhibition) at 10uM": -35.5}, {"molecule": "Cc1ccc(C)c(S(=O)(=O)N2CCN(C(=O)Nc3ccccc3)CC2)c1", "hERG current change (%, negative = inhibition) at 10uM": -26.1}, {"molecule": "CCOC(=O)C(=NC(C)CC)NNc1cccc(C(F)(F)F)c1", "note": "(stereo not shown)", "hERG current change (%, negative = inhibition) at 10uM": -1.86}, {"molecule": "Cc1cc(C)c(C(=O)N2CCCC(Nc3ccc(F)cc3)C2)o1", "note": "(stereo not shown)", "hERG current change (%, negative = inhibition) at 10uM": 9.39}, {"molecule": "N#Cc1cc([N+](=O)[O-])ccc1NC(=O)CSc1n[nH]c(=O)n1C1CC1", "hERG current change (%, negative = inhibition) at 10uM": 1.42}, {"molecule": "O=[N+]([O-])c1ccc(Oc2ccc(-c3cnc4ccccc4n3)cc2[N+](=O)[O-])cc1", "hERG current change (%, negative = inhibition) at 10uM": 6.13}, {"molecule": "COC(=O)c1sc(S(=O)(=O)NCCC(=O)O)c(C(=O)OC)c1C", "hERG current change (%, negative = inhibition) at 10uM": 5.17}, {"molecule": "Fc1ccc(NC(=S)NC2CCN(Cc3ccccc3)CC2)cc1", "hERG current change (%, negative = inhibition) at 10uM": -30}, {"molecule": "COCCNC(=S)Nc1ccc2nc(N3CCCC3)cc(C)c2c1", "hERG current change (%, negative = inhibition) at 10uM": -71.6}, {"molecule": "CCN(CC)CC(=O)N1CCCC(N2CCN(c3cccc(C(F)(F)F)c3)CC2)C1", "note": "(stereo not shown)", "hERG current change (%, negative = inhibition) at 10uM": -10.5}, {"molecule": "CCOC(=O)N1CCC(N2Cc3cccc(C(=O)Nc4ccc(N(CC)CC)cc4C)c3C2=O)CC1", "hERG current change (%, negative = inhibition) at 10uM": -7.16}, {"molecule": "COc1ccc(CN2CCC(=O)N([C@H](CO)CC(C)C)CC2)cc1", "hERG current change (%, negative = inhibition) at 10uM": -2.62}, {"molecule": "CCOC(=O)C1CCN(C(=O)c2ccc(OCC(=O)Nc3cccc(C(F)(F)F)c3)c(OC)c2)CC1", "hERG current change (%, negative = inhibition) at 10uM": -61.9}, {"molecule": "CCN(CC)CCNC(=O)c1cn(CC)c2cc(N3CCN(C(=O)c4ccco4)CC3)c(F)cc2c1=O.Cl", "hERG current change (%, negative = inhibition) at 10uM": 0.131}, {"molecule": "O=C(CCn1c(=O)oc2ccccc21)NCCN1CCOCC1", "hERG current change (%, negative = inhibition) at 10uM": -2.83}, {"molecule": "Cl.NC(N)=Nc1nc(-c2ccccc2)c2cc(Cl)ccc2n1", "hERG current change (%, negative = inhibition) at 10uM": -67.9}, {"molecule": "CCc1cc2c(NCCC(=O)O)nc(C)nc2s1", "hERG current change (%, negative = inhibition) at 10uM": 24.2}, {"molecule": "Fc1ccc(-c2csc(-c3ccc(C4SCCS4)cc3)n2)cc1F", "hERG current change (%, negative = inhibition) at 10uM": 4.89}, {"molecule": "O=C(NCCC1=CCCCC1)c1cc(-c2ccncc2)nc2ccccc12", "hERG current change (%, negative = inhibition) at 10uM": 6.78}, {"molecule": "CCOC(=O)C1(CC)NC(c2ccc(OC)c(OC)c2)C2C(=O)N(c3cccc(C(C)=O)c3)C(=O)C21", "note": "(stereo not shown)", "hERG current change (%, negative = inhibition) at 10uM": 16.5}, {"molecule": "Cn1cc(P(=O)(N2CCOCC2)N2CCOCC2)cc1P(=S)(N1CCOCC1)N1CCOCC1", "hERG current change (%, negative = inhibition) at 10uM": 16.6}, {"molecule": "O=C(COc1ccccc1Cl)c1ccc2c(c1)CCCC2", "hERG current change (%, negative = inhibition) at 10uM": -0.256}, {"molecule": "CCn1c2ccccc2c2cc(NC(=O)C(=O)NCC3CCCO3)ccc21", "note": "(stereo not shown)", "hERG current change (%, negative = inhibition) at 10uM": -6.57}, {"molecule": "COc1ccccc1CC(=O)N1CCN(c2ccc(F)cc2)CC1", "hERG current change (%, negative = inhibition) at 10uM": -11.1}, {"molecule": "COc1ccc(C(=O)c2c3ccc([N+](=O)[O-])cc3[n+]([O-])n2CCCC(N)=O)cc1", "hERG current change (%, negative = inhibition) at 10uM": -34.6}, {"molecule": "O=C(CSC1CS(=O)(=O)c2cc([N+](=O)[O-])ccc21)NNC(=O)c1ccc(Cl)cc1", "note": "(stereo not shown)", "hERG current change (%, negative = inhibition) at 10uM": -74}, {"molecule": "CC(=O)c1sc2nc(=O)c(C)nn2c1C", "hERG current change (%, negative = inhibition) at 10uM": -0.703}, {"molecule": "Cc1ccc(S(=O)(=O)NCc2ccc(C(=O)N3CCN(c4ccccn4)CC3)cc2)cc1", "hERG current change (%, negative = inhibition) at 10uM": -33.6}, {"molecule": "CNC(=O)c1[nH]cnc1C(=O)N[C@@H](CC(C)C)C(=O)OCc1ccccc1", "hERG current change (%, negative = inhibition) at 10uM": -58.2}, {"molecule": "CC1(C)Cc2c(C#N)c(N3CCN(C(=O)c4ccco4)CC3)nc(Cc3ccccc3)c2CO1", "hERG current change (%, negative = inhibition) at 10uM": -25.3}, {"molecule": "Cc1ccc(CSCc2nnc(SCC(=O)N3CCN(c4ccccc4)CC3)n2C)cc1", "hERG current change (%, negative = inhibition) at 10uM": -54}, {"molecule": "CCOc1ccc(N2CC(C(=O)NC3CCCC3)CC2=O)cc1", "note": "(stereo not shown)", "hERG current change (%, negative = inhibition) at 10uM": 2.11}, {"molecule": "O=[N+]([O-])c1cccnc1NCCc1ccccc1", "hERG current change (%, negative = inhibition) at 10uM": -18.9}, {"molecule": "Cc1ccc2nc(N(CCCN(C)C)C(=O)c3cc4ccccc4oc3=O)sc2c1.Cl", "hERG current change (%, negative = inhibition) at 10uM": -33.7}, {"molecule": "O=C(Nc1ccc2c(c1)OCO2)c1cc(-c2cccc(O)c2)on1", "hERG current change (%, negative = inhibition) at 10uM": -63.1}, {"molecule": "CCCn1c(=O)c2c(nc3n2CCN3Cc2ccco2)n(C)c1=O", "hERG current change (%, negative = inhibition) at 10uM": -5.94}, {"molecule": "CCOC(=O)c1sc(NC(=O)CCN2CCN(C)CC2)c(C(=O)OCC)c1C", "hERG current change (%, negative = inhibition) at 10uM": -79}, {"molecule": "Cc1cccc(CN2C3=NCCCN3c3ccccc32)c1.Cl", "hERG current change (%, negative = inhibition) at 10uM": -57.4}, {"molecule": "CCOC(=O)C1(Cc2ccccc2C)CCCN(C(=O)CCc2c(C)noc2C)C1", "note": "(stereo not shown)", "hERG current change (%, negative = inhibition) at 10uM": -29.3}, {"molecule": "O=C(NNC(=O)C1[C@H]2CCCC[C@@H]12)Nc1cccc2ccccc12", "note": "(stereo partly shown)", "hERG current change (%, negative = inhibition) at 10uM": -6.11}, {"molecule": "CC(C)c1nc(N2CCN(C(=O)c3ccco3)CC2)c(C#N)c2c1COC(C)(C)C2", "hERG current change (%, negative = inhibition) at 10uM": -71.5}, {"molecule": "C[C@@H]1C(=O)O[C@H]2[C@H](O)[C@@]34[C@H]5C[C@@H](C(C)(C)C)[C@]36[C@@H](OC(=O)[C@@H]6O)O[C@@]4(C(=O)O5)[C@@]12O", "hERG current change (%, negative = inhibition) at 10uM": 21.2}, {"molecule": "CCNC(=S)NNC(=O)CCc1nc2cc(Cl)ccc2n(Cc2ccccc2)c1=O", "hERG current change (%, negative = inhibition) at 10uM": -54.7}, {"molecule": "Cc1ccc(NC(=S)N(Cc2ccccc2)C(C)C)cc1", "hERG current change (%, negative = inhibition) at 10uM": 12}, {"molecule": "CCOc1ccc(-n2c(SCC(=O)NC)nnc2-c2ccco2)cc1", "hERG current change (%, negative = inhibition) at 10uM": -27.5}, {"molecule": "CN1CCN(S(=O)(=O)c2cccc(C(=O)N(Cc3ccccc3)c3ccccc3)c2)CC1", "hERG current change (%, negative = inhibition) at 10uM": -19.9}, {"molecule": "COC(=O)C1=C(C)N(c2ccc(C(=O)OC)cc2)C(=O)C1", "hERG current change (%, negative = inhibition) at 10uM": 22.3}, {"molecule": "CN1CCN(c2ccc(NC(=S)NC(=O)c3cccc4c(Br)cccc34)cc2)CC1", "hERG current change (%, negative = inhibition) at 10uM": 16.2}, {"molecule": "CCN(CC(=O)Nc1c(F)cccc1F)C(=O)c1cc([N+](=O)[O-])ccc1N1CCOCC1", "hERG current change (%, negative = inhibition) at 10uM": -4.57}, {"molecule": "CCOc1ccc2nc(SCC(=O)N3CCN(C(=O)c4ccco4)CC3)sc2c1", "hERG current change (%, negative = inhibition) at 10uM": -66.2}, {"molecule": "CN1CCN(c2ccc(S(=O)(=O)N3CCCCC3)cc2NC(=O)c2ccc(C#N)cc2)CC1", "hERG current change (%, negative = inhibition) at 10uM": -41.7}, {"molecule": "COc1cccc(OCC(=O)N2CCN(C)CC2)c1", "hERG current change (%, negative = inhibition) at 10uM": -10.1}, {"molecule": "CCN(CC)CCNc1ncnc2c1sc1nc(N3CCOCC3)c3c(c12)CC(C)(C)SC3", "hERG current change (%, negative = inhibition) at 10uM": -71.1}, {"molecule": "C[C@@H](NC(=O)c1[nH]cnc1C(=O)Nc1nccs1)c1ccccc1", "hERG current change (%, negative = inhibition) at 10uM": -3.32}, {"molecule": "CCOc1cc2c(cc1OCC)-n1cccc1C(c1ccccc1OC)NC2.Cl", "note": "(stereo not shown)", "hERG current change (%, negative = inhibition) at 10uM": -7.52}]}]}
